We go through six compounds from PubChem BioAssay (NCI).

Compounds without any hit were thinned out: in the full panel of roughly 79,000, 15% have a hit. A number with no mark means an inactive call. Active and inactive are the calls of the source. Rule as the data show it: active = growth inhibition above about 70%; inactive = the rest.

The nature of assay [1]: NCI Yeast Anticancer Drug Screen. Data for the rad50 strain (AID 155).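 Also: 0% = growth of vehicle-only cultures of the same strain.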 To be noted: S. cerevisiae rad50 strain growth inhibition, active compounds read high. The method in brief:
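DNA repair mutant yeast, compound exposure, growth read-out; inhibition is taken relative to vehicle.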

Assay [2] is described as follows: NCI Yeast Anticancer Drug Screen. Data for the mec2-1 strain (AID 157). Conditions: S. cerevisiae mec2-1 strain, active compounds read high. The method in brief:
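Growth inhibition is read against vehicle-treated controls after compound exposure of the mec2-1 yeast strain, which is defective in DNA damage repair or cell cycle control.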

A short description of assay [3]: NCI Yeast Anticancer Drug Screen. Data for the sgs1 mgt1 strain (AID 161).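 Also: 0% = growth of cultures given vehicle only.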 To be noted: S. cerevisiae sgs1 mgt1 strain, active compounds read high. The method in brief:
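Compounds are added to genetically altered yeast, and growth is compared with cultures given vehicle alone to give percent inhibition.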

Assay [4] can be described thus: NCI Yeast Anticancer Drug Screen. Data for the cln2 rad14 strain (AID 165).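 Also: 0% = growth equal to vehicle treated cultures.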 Conditions: S. cerevisiae cln2 rad14 strain, active compounds read high. Put shortly:
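Growth inhibition, relative to vehicle-treated controls, is the read-out. The test organism is a yeast strain with defined genetic alterations, cln2 rad14.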

Assay [5] can be described thus: NCI Yeast Anticancer Drug Screen. Data for the bub3 strain (AID 167). To be noted: S. cerevisiae bub3 mutant strain, active compounds read high. Put shortly:
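In this screen, a yeast mutant lacking normal mitotic checkpoint function is challenged with compound. Relative growth versus vehicle gives the inhibition value.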

Assay [6] in a line: NCI Yeast Anticancer Drug Screen. Data for the mlh1 rad18 strain (AID 175). Conditions: S. cerevisiae mlh1 rad18 strain growth inhibition, active compounds read high. Put shortly: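 Cells of a genetically altered yeast strain, deficient in DNA damage repair, were treated with compound. Their growth was then compared with that of vehicle-treated cultures to give inhibition.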
The mark [7] stands for this setting: at 5.0 µM (retest, dose inferred, filed as 0.5).
The mark [8] stands for this setting: at 50.0 µM (retest, dose inferred, filed as 5.0).

Take `CC(CCOP(=O)(O)OCCC(C)CC(C)(C)C)CC(C)(C)C` (stereo not drawn): the growth inhibition in assay [1] (setting [7]) is -3%; in assay [1] (setting [8]) it was 20%; in assay [1] (at 50.0 µM), 11.8%; in assay [2] (setting [7]), -9%; in assay [2] (setting [8]) it was 13%; in assay [2] (at 50.0 µM) it was 62.6%. The growth inhibition in assay [3] (setting [7]) is -4%; in assay [3] (setting [8]) it was 52%; in assay [3] (at 50.0 µM), 35.4%; in assay [4] (setting [7]), -2%; in assay [4] (setting [8]), 45%; in assay [4] (at 50.0 µM), 51%. Also, the growth inhibition in assay [5] (setting [7]) was -19%; in assay [5] (setting [8]), 10%; in assay [5] (at 50.0 µM) it was 71.4% (active); in assay [6] (setting [7]), 3%; in assay [6] (setting [8]), 19%; in assay [6] (at 50.0 µM) it was 47.8%.
Consider `C/C(=N\NC(N)=S)C(CN1CCCCC1)C(C1=C(O)c2ccccc2OC1)c1ccccc1` (stereo not drawn), for which the growth inhibition was 10% in assay [1] (setting [7]); 38% in assay [1] (setting [8]); 64.7% in assay [1] (at 50.0 µM); 6% in assay [2] (setting [7]); 45% in assay [2] (setting [8]); 63% in assay [2] (at 50.0 µM). For the same compound, the growth inhibition was 19% in assay [3] (setting [7]); 67% in assay [3] (setting [8]); 68.5% in assay [3] (at 50.0 µM); 22% in assay [4] (setting [7]); 62% in assay [4] (setting [8]); 53.7% in assay [4] (at 50.0 µM). In addition, the growth inhibition was 32% in assay [5] (setting [7]); 70% (active) in assay [5] (setting [8]); 71.8% (active) in assay [5] (at 50.0 µM); 20% in assay [6] (setting [7]); 55% in assay [6] (setting [8]); 67.5% in assay [6] (at 50.0 µM).
On to `COC(=O)CSc1n[nH]c(-c2ccc(O)c([N+](=O)[O-])c2)n1`, for which the growth inhibition in assay [1] (setting [7]) is 17%; in assay [1] (setting [8]), 47%; in assay [1] (at 50.0 µM), 53.9%; in assay [2] (setting [7]) it was 31%; in assay [2] (setting [8]) it was 56%; in assay [2] (at 50.0 µM), 53.2%. In addition, the growth inhibition in assay [3] (setting [7]) was 25%; in assay [3] (setting [8]), 71% (active); in assay [3] (at 50.0 µM) it was 75.6% (active); in assay [4] (setting [7]), 40%; in assay [4] (setting [8]), 57%; in assay [4] (at 50.0 µM), 65.5%. Moreover, the growth inhibition in assay [5] (setting [7]) was 35%; in assay [5] (setting [8]), 51%; in assay [5] (at 50.0 µM) it was 53%; in assay [6] (setting [7]), 30%; in assay [6] (setting [8]), 57%; in assay [6] (at 50.0 µM), 57.4%.
Take `Cc1cc(N=Nc2ccncc2C)ccc1N`: the growth inhibition is -69% in assay [1] (setting [7]); 98% (active) in assay [1] (setting [8]); 92.5% (active) in assay [1] (at 50.0 µM); -50% in assay [2] (setting [7]); 87% (active) in assay [2] (setting [8]); 52.5% in assay [2] (at 50.0 µM). Besides, the growth inhibition was -34% in assay [3] (setting [7]); 98% (active) in assay [3] (setting [8]); 75.6% (active) in assay [3] (at 50.0 µM); -45% in assay [4] (setting [7]); 92% (active) in assay [4] (setting [8]); 48.9% in assay [4] (at 50.0 µM). For the same compound, the growth inhibition in assay [5] (setting [7]) is -40%; in assay [5] (setting [8]) it was 98% (active); in assay [5] (at 50.0 µM), 89% (active); in assay [6] (setting [7]) it was -72%; in assay [6] (setting [8]), 96% (active); in assay [6] (at 50.0 µM) it was 66.7%.
With `O=C(N=Nc1c(O)[nH]c2ccccc12)C(O)(c1ccccc1)c1ccccc1`, the growth inhibition in assay [1] (setting [7]) was 18%; in assay [1] (setting [8]) it was 32%; in assay [1] (at 50.0 µM), -6.25%; in assay [2] (setting [7]) it was 19%; in assay [2] (setting [8]) it was 32%; in assay [2] (at 50.0 µM), -8.75%. Further, the growth inhibition is 21% in assay [3] (setting [7]); 82% (active) in assay [3] (setting [8]); 80.7% (active) in assay [3] (at 50.0 µM); 26% in assay [4] (setting [7]); 27% in assay [4] (setting [8]); 35.5% in assay [4] (at 50.0 µM). In addition, the growth inhibition was 12% in assay [5] (setting [7]); 38% in assay [5] (setting [8]); 25.9% in assay [5] (at 50.0 µM); 29% in assay [6] (setting [7]); 38% in assay [6] (setting [8]); 29.1% in assay [6] (at 50.0 µM).
Regarding `CCC[CH2][Ge]([CH2]CCC)([CH2]CCC)[O]C(=O)C(OC(C)=O)c1ccccc1` (stereo not drawn), the growth inhibition in assay [1] (setting [7]) is 95% (active); in assay [1] (setting [8]), 95% (active); in assay [1] (at 50.0 µM), 78% (active); in assay [2] (setting [7]), 85% (active); in assay [2] (setting [8]) it was 85% (active); in assay [2] (at 50.0 µM) it was 75.2% (active). The growth inhibition in assay [3] (setting [7]) is 98% (active); in assay [3] (setting [8]) it was 98% (active); in assay [3] (at 50.0 µM), 86% (active); in assay [4] (setting [7]), 55%; in assay [4] (setting [8]) it was 55%; in assay [4] (at 50.0 µM), 71% (active). Also, the growth inhibition in assay [5] (setting [7]) is 62%; in assay [5] (setting [8]), 62%; in assay [5] (at 50.0 µM) it was 85% (active); in assay [6] (setting [7]) it was 87% (active); in assay [6] (setting [8]), 87% (active); in assay [6] (at 50.0 µM) it was 79.5% (active).
